Inconclusive results are not listed. Calls of active or inactive are those of the source. Calls come from the whole dose curve; as a rule, active = well fitted curve in the direction sought with a large enough effect; inconclusive = small, poorly fitted or top-dose-only effect, or another doubt; inactive = no such curve, though single readings can be large; an effect the other way counts as inactive or inconclusive.
How the values were obtained:
[1] = Cellular Toxicity (caspase-3) N2a (AID 665); conditions: N2a cells, luminescence, normalized: DMSO 0%, 10 µM staurosporine 100%; at 92.2 µM (top of the series);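 note: compound exposure lasted 16 h at 37 °C before readout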
How it was run: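 Mouse N2a neuroblastoma cells, 1500 per well, treated 16 h at 37 °C in complete medium; caspase-3/7 activity by Caspase-Glo luminescence after 1 h. Normalized to DMSO and 10 uM staurosporine; AC50 from Hill fits.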

[2] = Cellular Toxicity (caspase-3) NIH 3T3 (AID 666);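 note: caspase signal read after 16 h compound exposure; 0% = DMSO basal and 100% = 100 µM tamoxifen stimulation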
How it was run: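 Mouse NIH 3T3 fibroblasts (1000/well) treated 16 h at 37 C; caspase-3/7 activity measured by Caspase-Glo 3/7 luminescence after 20 min. Normalized to DMSO and 100 uM tamoxifen; AC50 from Hill fits.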

[3] = Cellular Toxicity (caspase-3) Renal Proximal Tubule (AID 667); conditions: renal proximal tubule cells; at 91.7 µM (top of the series), primary cells freshly taken from rat, solvent-only wells 0%, staurosporine 100% unless noted;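 note: cells exposed to compound for 16 hours at 37 °C before detection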
How it was run: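 In qHTS format, rat primary proximal tubule cells seeded at 1000 per well are exposed to compounds for 16 hours at 37 °C. An increase in Caspase-Glo 3/7 luminescence indicates caspase activation.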

[4] = biological target: Cytochrome P450 3A4 (Homo sapiens) (UniProt P08684); assay: qHTS Assay for Inhibitors and Substrates of Cytochrome P450 3A4 (AID 884); note: % is set by controls: 0 for no effect and ±100 for the full control effect; nearly all actives have a fitted effect of over 50% in size
How it was run: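 20 nM human CYP3A4 with 25 uM Luciferin-PPXE (at KM) in 200 mM KPO4, preincubated 10 min with compound; NADPH regeneration started a 60 min RT reaction. Luciferin detected by luminescence, normalized to 57 uM ketoconazole as full inhibition.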

[5] = Cell Viability - LYMP2-001 (AID 921);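 note: 0% = DMSO only and full inhibition = tetraoctylammonium bromide control wells; nearly all actives have a fitted effect of over 70% in size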
How it was run: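 qHTS, 1536-well; lymphoblastoid cells, 24 hr compound, 37 C; ATP by CellTiter-Glo, 30 min RT; luminescence; Hill-fit AC50.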

[6] = MultiTox-Fluor Cytotoxicity Assay - LYMP1-001 - Dead Cells (AID 946)
How it was run: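 Cytotoxicity as increased dead-cell protease fluorescence (bis-AAF-R110, 485/520 nm), read 60 min after MultiTox-Fluor reagent. Human lymphoblastoid line exposed 16 h; Hill-fitted AC50, with DMSO as 0% and 15 uM tetraoctylammonium bromide as 100%.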

[7] = MultiTox-Fluor Cytotoxicity Assay - LYMP1-001 - Live Cells (AID 947);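 note: 0% = DMSO only and full inhibition = tetraoctylammonium bromide control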
[8] = Cell Viability - LYMP1-002 - Assay at 16 hr (AID 948);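 note: 0% = DMSO alone and full effect = 92 µM tetraoctylammonium bromide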
How it was run: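 Acute cytotoxicity is scored as a concentration-dependent fall in intracellular ATP in a human lymphoblastoid line (LYMP1-002) after 16 hr compound exposure at 37 C, measured by luciferase luminescence.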

[9] = MultiTox-Fluor Cytotoxicity Assay - LYMP1-002 - Live Cells (AID 955); note: % is set by controls: 0 for no effect and ±100 for the full control effect
How it was run: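 Human lymphoblastoid LYMP1-002 cells, 2500/well, treated 16 h at 37 C in complete medium. Live-cell protease activity via GF-AFC fluorescence (Ex/Em 405/510) after 60 min reagent incubation; AC50 from Hill fits.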

[10] = MultiTox-Fluor Cytotoxicity Assay - LYMP1-002 - Dead Cells (AID 960); note: nearly all actives have a fitted effect of over 60% in size
How it was run: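 Human lymphoblastoid LYMP1-002 cells, 2500/well, treated 16 h at 37 C; dead-cell protease cleavage of bis-AAF-R110 read by fluorescence (485/520); normalized to DMSO and 15 uM tetraoctylammonium bromide; AC50 from Hill fit.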

[11] = MultiTox-Fluor Cytotoxicity Assay - LYMP1-003 - Dead Cells (AID 961); note: nearly all actives have a fitted effect of over 70% in size
How it was run: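 Dead-cell protease release, detected as bis-AAF-R110 fluorescence at 485/520 nm, was measured in LYMP1-003 cells after 16 h compound treatment at 37 C. AC50 values came from Hill-modeled qHTS curves normalized to DMSO (0%) and 15 uM tetraoctylammonium bromide (100%).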

[12] = MultiTox-Fluor Cytotoxicity Assay - LYMP1-003 - Live Cells (AID 962);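 note: 0% = DMSO only and full loss = 92 µM tetraoctylammonium bromide; cytotoxic hits lower the live-cell protease signal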
How it was run: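 LYMP1-003 lymphoblastoid cells, 2500/well in complete medium, treated 16 h at 37 C; live-cell protease cleavage of GF-AFC read by fluorescence (Ex/Em 405/510) after 60 min reagent; AC50 from Hill fits of concentration-response.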

[13] = Cell Viability - LYMP1-003 - Assay at 24 hr (AID 963);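 note: plate controls were DMSO only for no effect and tetraoctylammonium bromide positive control for full effect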
How it was run: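 Human lymphoblastoid LYMP1-003 cells, 2500/well, treated 24 h at 37 C in complete medium. Viability read as intracellular ATP by CellTiter-Glo luminescence after 30 min at room temperature; AC50 from Hill-equation fits of qHTS concentration-response.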

[14] = Cell Viability - LYMP1-003 - Assay at 40 hr (AID 964); note: % is set by controls: 0 for no effect and ±100 for the full control effect; nearly all actives have a fitted effect of over 60% in size
How it was run: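 LYMP1-003 human lymphoblastoid cells, 2500/well, preincubated 5 h at 37 C, then treated with compound for 40 h at 37 C. Intracellular ATP read by CellTiter-Glo luminescence after 30 min at room temperature; AC50 from Hill-equation fits.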

[15] = Cell Viability - LYMP2-003 (AID 965);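 note: cells exposed to compounds for 24 h before reading; 0% = DMSO only and full effect = 92 µM tetraoctylammonium bromide; nearly all actives have a fitted effect of over 50% in size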
How it was run: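 Acute cytotoxicity is scored as a concentration-dependent drop in intracellular ATP, measured by luciferase luminescence in human lymphoblastoid cells treated for 24 hours at 37 C. AC50 values derive from Hill-equation modelling.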

[16] = Cell Viability - LYMP2-004 (AID 966);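 note: plate controls were DMSO only for no effect and tetraoctylammonium bromide control for full effect; nearly all actives have a fitted effect of over 65% in size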
How it was run: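 Lymphoblastoid LYMP2-004 cells, 2500 per well, were preincubated for 5 hr and then treated with compound for 24 h at 37 C in complete medium. Viability was read as cellular ATP by CellTiter-Glo luminescence, and AC50 values were taken from Hill fits to concentration-response data.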

[17] = Cell Viability - LYMP2-005 (AID 967);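 note: plate controls were DMSO only for no effect and 92 µM tetraoctylammonium bromide control for full effect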
How it was run: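 qHTS viability screen in LYMP2-005 cells: 24 h at 37 C with compound, ATP luminescence via CellTiter-Glo, AC50 from Hill curves.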

[18] = Cell Viability - LYMP2-009 (AID 968);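 note: 0% = DMSO alone and the full-kill end = tetraoctylammonium bromide at 92 µM; nearly all actives have a fitted effect of over 55% in size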
[19] = Cell Viability - LYMP2-011 (AID 969);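 note: cells exposed to compound for 24 hours; 0% = DMSO only and full inhibition = 92 µM tetraoctylammonium bromide; nearly all actives have a fitted effect of over 60% in size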
How it was run: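 2500 cells/well in complete medium, compound-treated 24 h at 37 C. Viability read as intracellular ATP by CellTiter-Glo luminescence after 30 min at room temperature. AC50 from Hill fits of qHTS concentration-response data.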

[20] = Cell Viability - LYMP2-013 (AID 970);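 note: 0% = DMSO only and full inhibition = tetraoctylammonium bromide control; nearly all actives have a fitted effect of over 55% in size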
How it was run: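 Human lymphoblastoid LYMP2-013 cells, 2500/well, treated 24 h at 37 C in complete medium; viability as intracellular ATP by CellTiter-Glo luminescence after 30 min. AC50 from Hill fits of qHTS concentration-response.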

[21] = Cell Viability - LYMP2-015 (AID 971);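 note: 0% = DMSO only and full effect = 92 µM tetraoctylammonium bromide; nearly all actives have a fitted effect of over 55% in size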
How it was run: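 LYMP2-015 human lymphoblastoid cells (2500/well) in complete medium, compound-treated 24 h at 37 C; viability read as cellular ATP by CellTiter-Glo luminescence after 30 min at room temperature. AC50 from Hill-equation fits of qHTS concentration-response data.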

[22] = Cell Viability - LYMP2-019 (AID 973);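 note: 0% = DMSO alone and full effect = 92 µM tetraoctylammonium bromide; nearly all actives have a fitted effect of over 55% in size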
How it was run: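 Human lymphoblastoid LYMP2-019 cells (2500/well) preincubated 5 h at 37 C, then treated 24 h at 37 C in complete medium. Viability by CellTiter-Glo ATP luminescence after 30 min at room temperature; AC50 from Hill fits.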

[23] = Cell Viability - LYMP2-021 (AID 974)
How it was run: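 Human lymphoblastoid LYMP2-021 cells, 2500/well in complete medium, treated 24 hours at 37 C. Intracellular ATP by CellTiter-Glo luminescence (30 min, RT); AC50 from Hill fits of concentration-response.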

[24] = Cell Viability - LYMP2-023 (AID 975)
How it was run: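 LYMP2-023 human lymphoblastoid cells, 2500/well, preincubated 5 hr at 37 C, then compound-treated 24 hr at 37 C in complete medium. CellTiter-Glo luminescence (ATP) after 30 min at room temperature; AC50 from Hill-equation fits; tetraoctylammonium bromide positive control.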

Sequence of Cytochrome P450 3A4 (Homo sapiens) (P08684 whole entry, looked up): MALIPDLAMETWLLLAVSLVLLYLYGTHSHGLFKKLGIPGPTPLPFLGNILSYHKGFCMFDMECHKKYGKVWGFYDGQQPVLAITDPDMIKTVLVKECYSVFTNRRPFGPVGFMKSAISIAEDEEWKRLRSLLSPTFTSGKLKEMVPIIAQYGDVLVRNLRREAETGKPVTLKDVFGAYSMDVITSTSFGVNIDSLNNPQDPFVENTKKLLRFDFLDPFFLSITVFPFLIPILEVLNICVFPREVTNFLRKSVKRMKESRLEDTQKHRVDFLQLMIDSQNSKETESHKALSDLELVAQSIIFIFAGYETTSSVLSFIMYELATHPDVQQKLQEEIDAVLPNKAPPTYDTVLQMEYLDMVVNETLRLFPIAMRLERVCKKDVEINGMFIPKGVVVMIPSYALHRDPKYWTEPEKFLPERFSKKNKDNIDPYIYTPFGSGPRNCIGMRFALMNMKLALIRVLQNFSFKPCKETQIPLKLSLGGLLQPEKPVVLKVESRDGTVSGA

CC(Cl)Cl
inactive: caspase-3 activation [1] -4.66% | outcome [2] | caspase-3 activation [3] -1.5% | Potency [4] | Potency [5] | Potency [6] | Potency [7] | Potency [8] | outcome [9] | Potency [10] | Potency [11] | Potency [12] | Potency [13] | Potency [14] | Potency [15] | Potency [16] | Potency [17] | Potency [18] | Potency [19] | Potency [20] | Potency [21] | Potency [22] | Potency [23] | Potency [24]
